Among the data in PMC8159961, “Exploring protein hotspots by optimized fragment pharmacophores” (Nature Communications, 2021) are Thrombin values, retold here.

Unmarked numbers belong to inactive results. The rule behind the calls is not given here.

The experiment concerns the target thrombin (human, UniProt P00734). The experiment can be described thus: primary screen, binary call; higher = more effect of the substance. Particulars: 200 µM. The arrangement: screenings were carried out in duplicate in one independent experiment. As for the experimental part:
Protease inhibitory assays were performed in transparent microtiter plates in a final volume of 200 µL with the use of chromogenic substrates. The reaction rates in the absence and in the presence of the inhibitor were measured; screenings were carried out in duplicate in one independent experiment and Ki values were determined in triplicate in two independent experiments.
Regarding `c1ccc2oc(C3CCCNC3)nc2c1` (stereo not shown), the Thrombin was 0. In the case of `c1ccc2c(N3CCNCC3)ccnc2c1` it was 0; in that of `O=C(CN1CCNCC1)c1ccccc1`, 0. Regarding `COc1ccccc1CC1CCNCC1.Cl`, the Thrombin is 0. The value for `Cc1ccc(C)n1Cc1ccccc1Cl` was 0; that for `NC(=O)N1CCC(C(=O)O)CC1` was 1 (active). In the case of `CC1C(=O)NC(=O)N1c1ccc(Cl)cc1` (stereo not shown) it was 0. In the case of `Oc1nnc(-c2ccccc2)o1` it was 0; in that of `COc1cccc(NC2=NCCCCC2)c1`, 0. In the case of `NC1CCc2ccccc21` (stereo not shown), the Thrombin was 0. The value for `Cc1cc(N)no1` was 0.

For `FC1(F)CNCC(F)(F)O1`, the Thrombin was 0. The value for `COc1ccc(CN2CCNCC2)cc1F` was 0. The value for `CN1CC(=O)NC1=O` was 0. In the case of `N#CCCN1CCc2ccccc21` it was 0.

With `COc1ccccc1N1CCNCC1`, the Thrombin was 0. The value for `Oc1ccc(C2CCNCC2)cc1` was 0. In the case of `O=C(Nc1ccccc1)C1CC1`, the Thrombin is 0. In the case of `O=C(O)c1cnc(-c2ccccc2)s1` it was 1 (active). The value for `O=C1CCCc2occc21` was 0; that for `CCc1nccn1CC(=O)O` was 0.

Consider `Fc1ccc(CC2CCCNC2)cc1` (stereo not shown), for which the Thrombin is 0. In the case of `COc1ccccc1C1CCNCC1` it was 0. `c1ccc2sc(N3CCNCC3)nc2c1`: the Thrombin is 0. Regarding `CCCN1C(=O)CC(=O)NC1=S`, the Thrombin is 0.

`O=C1CCN(c2ccncc2)CC1`: the Thrombin is 0.

`O=C1NC(=O)C2(CCc3ccccc32)N1` (stereo not shown): the Thrombin was 0. In the case of `Nc1ccc(SC(F)F)cc1` it was 0; in that of `Fc1ccc2c(C3CCNCC3)c[nH]c2c1`, 0; in that of `CC(=O)c1ccc2c(c1)CNCC2`, 0. In the case of `O=C(CN1CCCC1)c1ccccc1Cl` it was 0.

For the compound `Nc1ccc(-c2ccccc2)cc1C(=O)O`, the Thrombin was 0. The value for `O=C(c1ccncc1)N1CCNCC1` was 0; that for `O=C(NC1CC1)c1ccccc1O` was 0; that for `Cc1ccc(CCNc2ccccc2)cn1` was 0.

Take `CS(=O)(=O)Nc1ccc(C(=O)O)cc1`: the Thrombin was 0. The value for `Oc1ccc(-n2cncn2)cc1` was 0; that for `Nc1nnc(-c2cccs2)[nH]1` was 1 (active).

In the case of `CS(=O)(=O)c1ccc(N2CCNCC2)cc1`, the Thrombin was 0. The value for `C1=C[C@H]2O[C@@H]1c1ccccc12` was 0.
